SF-1 inh = inhibitors of human nuclear receptor SF-1 | CHO-K1 Gal4-SF-1 LBD luciferase reporter | AID 525 | inhibition, % at 10 µM | actives 0.55% (n = 65,000);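 active means inhibition above the mean inhibition of all tested compounds plus 3 SD, cut at about 48% in these data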;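 further: 0% = SF-1 transfected cells with DMSO and 100% = mock-transfected cells lacking SF-1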
Target sequence (Q13285 whole entry, looked up, the tested form may be a part): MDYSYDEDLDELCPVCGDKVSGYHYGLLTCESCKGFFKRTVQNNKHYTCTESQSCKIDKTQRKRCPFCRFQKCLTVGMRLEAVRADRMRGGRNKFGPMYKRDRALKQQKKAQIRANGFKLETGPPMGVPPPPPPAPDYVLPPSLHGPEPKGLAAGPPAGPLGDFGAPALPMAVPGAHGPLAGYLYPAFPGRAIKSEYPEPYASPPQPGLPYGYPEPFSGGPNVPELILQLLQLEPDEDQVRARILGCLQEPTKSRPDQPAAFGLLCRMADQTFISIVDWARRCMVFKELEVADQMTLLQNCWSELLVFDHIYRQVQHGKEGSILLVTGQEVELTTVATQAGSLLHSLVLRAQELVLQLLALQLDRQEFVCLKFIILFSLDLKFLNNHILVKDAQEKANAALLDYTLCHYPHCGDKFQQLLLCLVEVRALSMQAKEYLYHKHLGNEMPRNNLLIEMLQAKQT
Active calls of the source: *. Only a selection was taken, and hits are over-represented in it overall.

`COc1ccc(N2C(=O)C3CCCN3C2c2ccc(C)cc2)cc1Cl` (centres undefined) gave SF-1 inh -4.4.
Screening COc1cc(C2NC(=O)NC(O)(C(F)(F)F)C2C(C)=O)cc(OC)c1OC (centres undefined) returned SF-1 inh -11.3.
Screening CCOC(=O)c1c(C)c(-c2ccccc2)n(CC(=O)N2CCN(C)CC2)c1C returned SF-1 inh -2.7.
Cc1ccc(NC(=O)C2CCN(S(=O)(=O)c3cnc[nH]3)CC2)nc1 was read as SF-1 inh 7.9.
`CCOC(=O)c1cnc2c(-c3ccccc3)cnn2c1N` gave SF-1 inh -52.4.
`CC1CCCN(c2ncnc3c2cnn3-c2ccc(Cl)cc2)C1` (centres undefined) gave SF-1 inh 85.5*.
O=C(Cn1cnc2sc(-c3ccccc3)cc2c1=O)NCc1ccco1 was read as SF-1 inh -37.9.
Screening CC(C)c1nnc(NC(=O)C2CCN(c3nc4ccccc4s3)CC2)s1 returned SF-1 inh -17.5.
Screening CN(C)C=Nc1ncc2c([nH]c3ccccc32)c1C#N returned SF-1 inh -16.0.
Screening O=C(/C=C\Nc1ccc2c(c1)OCO2)c1ccccn1 returned SF-1 inh 83.1*.
For O=C(C1CCCN(S(=O)(=O)c2cnc[nH]2)C1)N1CCN(c2ccc(Cl)cc2)CC1 (centres undefined) the results were SF-1 inh -1.7.
CCN1C(=O)c2ccccc2S(=O)c2ccc(C(=O)NCCCN3CCCC3=O)cc21 (centres undefined) was read as SF-1 inh -33.2.
For CCSCCNC(=O)c1cncc(Br)c1 the results were SF-1 inh 17.0.
For COc1cccc(-c2nc(-c3ccc(NC(=O)c4cccnc4)cc3)no2)c1 the results were SF-1 inh -54.6.
COc1ccc(C(=O)Nc2ccc(C)cn2)c(OC)c1 was read as SF-1 inh 82.1*.
Screening CCOc1ccc2[nH]c(S(=O)(=O)CC)nc2c1Cl returned SF-1 inh -9.0.
Fc1cc(F)c2nc(N3CCCCC3)sc2c1 was read as SF-1 inh -65.2.
`COC(=O)c1ccc(=O)n(-c2ccc(OC)cc2)c1` gave SF-1 inh 16.5.
O=C(COc1ccc(Cl)cc1Cl)NC1CCSC1=O (centres undefined) was read as SF-1 inh -57.9.
Screening COc1cc(C2N(c3ccc(Cl)c(Cl)c3)C(=O)C3CCCN32)cc(OC)c1OC (centres undefined) returned SF-1 inh 2.1.
COc1cc(C2C(C#N)=C(C)NC3=C2C(=O)c2ccccc23)cc(OC)c1OC (centres undefined) was read as SF-1 inh 82.5*.
CC1(C)CC(=O)C2=C(C1)Oc1nc3ccccc3cc1C2C(C#N)C#N (centres undefined) was read as SF-1 inh 81.4*.
Cc1ccc(NC(=O)Cc2nn(C)c(=O)c3ccccc23)cc1F was read as SF-1 inh 80.3*.
Screening Cc1nc(NCCc2cnc[nH]2)c2oc3ccccc3c2n1 returned SF-1 inh 1.5.
O=C(/C=C\Nc1ccccn1)c1ccc(Cl)cc1 was read as SF-1 inh 64.1*.
For O=C(Cn1ncn2c(cc3ccccc32)c1=O)NCc1ccco1 the results were SF-1 inh -8.5.
`O=[n+]1c2c(n([O-])c3cc(F)c(F)cc31)CCCC2` gave SF-1 inh 6.6.
`COC(=O)NCc1ccc(S(=O)(=O)N2CCOCC2)cc1` gave SF-1 inh -7.4.
`C=CCN1C(c2ccc(OCC)cc2)=CS/C1=C(\C#N)c1nnc2n1CCCCC2` gave SF-1 inh 8.7.
`Brc1cccc(-c2nnc(-c3ccccc3)o2)c1` gave SF-1 inh -60.5.
For Cc1cc(NC(=O)c2noc3c2CCCCC3)no1 the results were SF-1 inh -38.8.
For O=C(COc1ccc(Cl)cc1)NC1CCSC1=O (centres undefined) the results were SF-1 inh -3.1.
Screening CCOC(=O)N1CCC(NC(=O)c2cccc3c2C(=O)N(CCOC)C3)CC1 returned SF-1 inh 3.7.
Screening c1ccc2c(c1)CCN(c1ncnc3c1[nH]c1ccccc13)C2 returned SF-1 inh 85.7*.
`O=C(CN1CCN(c2ccccn2)CC1)Nc1cccc(C(F)(F)F)c1` gave SF-1 inh 15.7.
`Cc1cc(NC(=O)c2ccc3c(c2)OCO3)no1` gave SF-1 inh -60.4.
For O=C(Nc1nccs1)c1ccc(CSc2nnnn2-c2ccccc2)cc1 the results were SF-1 inh -40.7.
For C=C(C)CSC1=C(C#N)C(c2ccccc2)CC(=O)N1 (centres undefined) the results were SF-1 inh 10.0.
For CCc1c(C)nc(SC)n(CC#N)c1=O the results were SF-1 inh 6.4.
Screening O=C(Nc1nnc(C2CCCC2)s1)C1CCN(S(=O)(=O)c2ccc(Cl)cc2)CC1 returned SF-1 inh -1.4.
For COc1cccc(-c2nc(-c3ccccc3)no2)c1 the results were SF-1 inh 9.4.
CCOC(=O)c1nnn(-c2nn3nnnc3c3ccccc23)c1C was read as SF-1 inh 0.2.
For O=C(NCCCn1ccnc1)c1cc(-c2cccs2)on1 the results were SF-1 inh -67.0.
For CCCCOc1ccc(-c2ncc(Cl)cn2)cc1 the results were SF-1 inh -25.5.
For O=C(CSc1cccc2cccnc12)NCc1ccco1 the results were SF-1 inh 12.3.
`Cc1c(N=C2SCC(=O)N2c2c(C)n(C)n(-c3ccccc3)c2=O)c(=O)n(-c2ccccc2)n1C` gave SF-1 inh -21.2.
FC(F)C(F)(F)C1=CC(c2cccs2)=NCCN1 was read as SF-1 inh 9.9.
For COc1ccccc1C(=O)Nc1ccc2c(c1)OCCO2 the results were SF-1 inh -75.7.
Screening Cc1ccc(S(=O)(=O)Nc2nc(C)cc(NCCN)n2)cc1 returned SF-1 inh -7.9.
For O=C(COc1ccc(Cl)cc1Cl)Nc1ccccn1 the results were SF-1 inh -19.2.
Cc1c(C(=O)N2CCOCC2)sc2nc(-c3ccccc3)cn12 was read as SF-1 inh -82.4.
Screening CCOc1ccc(-c2cc(CCCC(=O)NCCCOC)no2)cc1 returned SF-1 inh 57.9*.
Screening Cc1cc(NC(=O)c2ccc3c(c2)OCCO3)no1 returned SF-1 inh 51.0*.
`O=C(c1ccc2c3c(cccc13)C(=O)N(O)C2=O)N1CCCCC1` gave SF-1 inh 66.5*.
CC(NC(=O)c1cc2ccccc2o1)c1cccs1 (centres undefined) was read as SF-1 inh -10.6.
c1ccc(-c2cn3c4c(sc3n2)CCCC4)cc1 was read as SF-1 inh 73.0*.
For O=C(Nc1sc2c(c1C(=O)O)CCCCC2)c1ccco1 the results were SF-1 inh -57.4.
Cc1cc(N2CCN(C(=O)c3ccco3)CC2)n2nc(-c3cccc(Cl)c3)cc2n1 was read as SF-1 inh 12.3.
`CCOC(=O)C(C)Oc1cccc2c(=O)n(CC(=O)Nc3ccc4c(c3)OCCO4)ccc12` (centres undefined) gave SF-1 inh 81.8*.
Screening CC(C(=O)NC1CCCC1)N(C(=O)c1snc(C(N)=O)c1N)c1ccc2c(c1)OCCO2 (centres undefined) returned SF-1 inh -6.9.
Screening O=C1c2ccccc2NC(c2cnc3ccccc3n2)N1O (centres undefined) returned SF-1 inh -42.7.
Screening O=c1c2ccccc2nnn1CSc1ccc2c(c1)OCCO2 returned SF-1 inh -77.3.

High-throughput results as filed in PubChem BioAssay.
